# Results published in the supplement of paper PMC4466236.
# The full ranking holds about 33,000 sequences; the median of “E-score (dimensionless, -0.5 to 0.5)” is about -0.058, and the highest 2% start at about 0.35. This is one part of a sample in which the highest values are shown more often than they occur.
# Test system: MvaT
# Assay: PBM 8-mer E-score (mean of HK and ME arrays) (E-score (dimensionless, -0.5 to 0.5)); higher = stronger relative binding preference
# Description: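 Protein binding microarray: GST-tagged full-length MvaT (P. aeruginosa PAO1) bound to two universal double-stranded 60-mer arrays (ME and HK), each with a constant 25-mer primer and a variable 35-mer region covering all 8-mers. The 8-mer E-score (rank-based, range -0.5 to 0.5, >0.45 = specific binding) is the mean of the two arrays.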
row,Sequence,PBM 8-mer E-score
1,ACAGCAAG,-0.0242
2,CAACTTAA,0.31
3,GAATTAGA,0.106
4,GAATAAGC,0.194
5,ATTAATAA,0.468
6,ATTTTTTC,0.132
7,GGATTAAA,0.232
8,GTAAATTA,0.391
9,CCCTAAGA,-0.184
10,AAAACTTG,0.1
11,GAGCGTAC,-0.233
12,ATTCAACG,0.0307
13,ATAACTTC,0.351
14,GGATAATA,0.403
15,AATTACAG,0.268
16,AACAAGAT,0.164
17,AGTTAATA,0.406
18,AGTTATAA,0.43
19,ACCTGTCG,-0.277
20,CAATATAC,0.386
21,GGACTTTA,-0.06
22,ACAAATTA,0.35
23,CAGTTGCG,-0.0888
24,CAATATAA,0.404
25,GCGGGTTA,0.0558

row,Sequence,PBM 8-mer E-score
1,AGAATTAG,0.00537
2,ATATGTTC,0.231
3,ATTATCTC,0.157
4,AATAGACC,0.00124
5,AGTATTAC,0.306
6,ATAATTCG,0.228
7,GTTATAAA,0.345
8,TAAACTGA,0.205
9,CTAAAATA,0.353
10,CCCGGCGA,-0.269
11,AATAACCT,0.228
12,TACTGTAA,0.336
13,AAAAAATG,0.0805
14,TATAATGA,0.373
15,GAAAACAC,0.0574
16,ATCTATTG,0.082
17,CATTAAGG,0.0854
18,ACATATAG,0.264
19,AACTTAAG,0.333
20,CTAAGTTC,0.232
21,CAGAAAGA,0.0379
22,TATTTAAA,0.433
23,AAAGTATT,0.27
24,AATTAATG,0.359
25,CGTCTCAA,-0.0154

row,Sequence,PBM 8-mer E-score
1,ATACATTA,0.39
2,GATAAGAA,0.121
3,AGATATAT,0.46
4,GTTTATGA,0.208
5,CGTCCCCC,-0.209
6,ATCTTCAA,0.0478
7,CAATATTC,0.226
8,ACACAAAT,0.237
9,AATTTAAG,0.271
10,GCAGTTCC,-0.18
11,TAATATAA,0.463
12,ATCAGGCG,-0.0225
13,CAGTTCAA,0.0238
14,AACGAGAG,-0.094
15,GCTCACAC,-0.19
16,AATTTCCC,0.207
17,CTATTGTC,0.12
18,TCTCCTCA,-0.177
19,AATATTGA,0.327
20,CACCGGTG,-0.153
21,GCCGAGAA,-0.0283
22,CCAATGAC,-0.153
23,CGGAGAGA,-0.145
24,GCTGTAAC,0.00489
25,CAAAGATC,-0.0152

row,Sequence,PBM 8-mer E-score
1,AACCGAAG,0.0622
2,ATGATCAA,0.176
3,CACTTGTA,0.139
4,CTCAATAA,0.307
5,GTATAAAA,0.216
6,CCCTGGAA,-0.276
7,AAAACTTC,0.149
8,GAACTTGA,0.266
9,GATTGTTA,0.204
10,ATCATAAT,0.245
11,AATATTTG,0.349
12,CTATACAA,0.202
13,GTATATAA,0.401
14,AATCTTGT,0.0955
15,TATATAGA,0.434
16,CTAATAGA,0.184
17,ATACTATA,0.377
18,CTTATTTA,0.391
19,ATCCGAGG,-0.119
20,TATCTGAA,0.238
21,AGATATCC,-0.0391
22,GTCTTATA,0.325
23,ACTAAAAT,0.39
24,ACTAGTAT,0.357
25,TAAGAACA,0.123

row,Sequence,PBM 8-mer E-score
1,GCTCTCGA,-0.0844
2,AGAATAAA,0.255
3,ATAAATAG,0.358
4,TAATATCA,0.421
5,ACTCATCA,0.0732
6,CTAACTGA,0.0161
7,GGGATTAA,0.144
8,ACATATTC,0.281
9,AACTTTAA,0.385
10,ATTATCAC,0.24
11,TAACTAAA,0.312
12,CGATACCC,-0.141
13,ATAATTGA,0.338
14,TCATTAAA,0.228
15,CGCGATAA,0.143
16,AATATAGC,0.343
17,TCCTTCCA,-0.27
18,GTAATTGA,0.264
19,AGCGTCAT,-0.205
20,CTTATTGA,0.22
21,CCCATCGG,-0.267
22,CTTTAAAG,0.25
23,AATATCCC,0.174
24,CTTTTTAA,0.213
25,CAATAACC,0.223

row,Sequence,PBM 8-mer E-score
1,CGAAATAA,0.374
2,GAATAGAA,0.105
3,GAGGCCCA,-0.232
4,AATTTAAC,0.31
5,CGCTGTAC,-0.228
6,AAAAATGT,0.0973
7,ACATATCG,0.243
8,CCCGTACA,-0.0141
9,TAGAGACA,0.123
10,CCTACGAG,-0.148
11,AAATAGTG,0.136
12,CGACAACA,0.0714
13,ATAATATC,0.437
14,TGATAAAA,0.258
15,CATATACG,0.143
16,AGTAAAAT,0.308
17,AGTCAGAG,-0.21
18,GGTGCGCA,-0.0657
19,ACATAATC,0.222
20,ACTCGTGA,-0.0788
21,AACTTACA,0.33
22,AAAGTAAA,0.306
23,CGTCTCAG,-0.227
24,ATATATCA,0.427
25,GGTTAAAC,0.0681

row,Sequence,PBM 8-mer E-score
1,CAACACCA,0.0286
2,CTGTTTCA,-0.122
3,ATAAATTA,0.42
4,AAGTTTAG,0.288
5,CGAATAAG,0.122
6,ATTATGTG,0.261
7,TCTTATCA,0.177
8,AAGTTAGA,0.302
9,ACAAGGTA,-0.0731
10,ATTATTGA,0.354
11,AAACATAT,0.361
12,CGATACGC,-0.172
13,ATTTACGA,0.167
14,AGAAGTTA,0.279
15,CTAATTTC,0.0429
16,TAATAATA,0.477
17,ATACACAG,0.0306
18,AAATTAGG,0.165
19,CCTATAAA,0.211
20,ATAAGTTA,0.441
21,AATAAAGT,0.372
22,ATTGGTAC,0.139
23,TGAAATAA,0.314
24,ATAATTAG,0.429
25,GACTTATA,0.312

row,Sequence,PBM 8-mer E-score
1,AATATGTC,0.233
2,AACCGCTC,-0.22
3,TGCATCCA,-0.0802
4,AATTTTTA,0.34
5,GAGCTGAC,-0.316
6,ACTTATCA,0.196
7,GTATTATA,0.437
8,CACATATG,0.196
9,CCCCAAAA,-0.131
10,CCAAGTTC,0.0376
11,GTTGTTAA,0.257
12,GGTAATAA,0.335
13,TACTTATA,0.389
14,GATATTAC,0.293
15,TTTATAAA,0.411
16,AACTAAAT,0.351
17,CAAACTAC,0.248
18,ACAACTTG,0.237
19,ATTTAAAA,0.377
20,GTATACGA,0.184
21,CAGGGTCG,-0.317
22,CGTGGATA,0.112
23,AAAACTGA,0.0579
24,TAGAATAA,0.306
25,ACGGGCCG,-0.277

row,Sequence,PBM 8-mer E-score
1,GACATAGA,0.0048
2,GTTATTCA,0.236
3,ACAATACG,0.0961
4,AAGTACTT,0.41
5,CATTAAAG,0.272
6,CGTGAAGC,-0.218
7,AATATGAA,0.329
8,AATATCAA,0.338
9,AGATTAAG,0.175
10,AACATGTT,0.295
11,ACTATGTG,0.172
12,ATCAAGGC,-0.14
13,ACGTATTA,0.356
14,ATTAATGG,0.262
15,AAAAGTCA,0.0201
16,ACGCAGTG,-0.257
17,AAGTATAA,0.379
18,AAAATTAC,0.149
19,GCGTATAA,0.201
20,CGTAATTA,0.31
21,AGGAATGG,-0.0828
22,CTATAGTC,-0.0729
23,CTTATCGC,0.049
24,TGGCGACA,-0.132
25,CCTAAATA,0.226

row,Sequence,PBM 8-mer E-score
1,ACCCTTCC,-0.184
2,GTTATACA,0.281
3,ATAACTTA,0.429
4,CATATATA,0.451
5,CAATTAAG,0.24
6,ACATTGTC,0.116
7,GTGATATA,0.247
8,CCCTAAGG,-0.289
9,CGGAGCCA,-0.2
10,AATTGAGC,0.0577
11,ATCACGGG,-0.203
12,CCTGGGTC,-0.264
13,GTATTTAA,0.368
14,ATCCTATA,0.189
15,CTCCCTAC,-0.109
16,ACTAGTAA,0.24
17,ATATTAGC,0.352
18,TATCTACA,0.17
19,CTAATTAA,0.413
20,AGTTAAAT,0.383
21,AATACAAC,0.316
22,TAAAATAA,0.438
23,ACGGATAT,0.113
24,AGATATTA,0.412
25,ATGCGCGG,-0.207

row,Sequence,PBM 8-mer E-score
1,CCAGTTAC,0.14
2,AAACTATT,0.371
3,CATATGCA,0.164
4,CATAGGGA,-0.132
5,AAAAAGTC,0.17
6,GAGTTAAC,0.254
7,ATTTATTC,0.295
8,GAGGAAGA,-0.133
9,GATATCAA,0.25
10,AGCGTTGA,-0.0483
11,ATAATTCC,0.254
12,CCATAATA,0.287
13,AACTAAAA,0.345
14,AACCTGGA,-0.275
15,AGGCTAAG,-0.0142
16,CAATGTCC,-0.106
17,GAGAGTAC,-0.0129
18,GAGTTAGC,-0.00613
19,CTGATAGC,-0.222
20,ATGAATAG,0.131
21,CACTATAA,0.312
22,GGGCGCTA,-0.265
23,ACAAATGC,0.0069
24,GACATATC,0.113
25,GATTATAA,0.41

row,Sequence,PBM 8-mer E-score
1,CTATACTA,0.156
2,CTAATGTA,0.23
3,GCGTGTAC,-0.107
4,CATACATA,0.277
5,ACCCGTTG,-0.195
6,CCGCGCCC,-0.155
7,CCACCGTC,-0.258
8,CTAAATGA,0.126
9,AATGTTAC,0.186
10,ATAGTGTG,0.179
11,AACAAGTA,0.343
12,ATAAAAGA,0.263
13,CTTCTTTC,0.015
14,ACGTAATA,0.29
15,ATTTACTG,0.247
16,AAGAATTA,0.295
17,GACACACA,0.101
18,TAACAGGA,0.223
19,GTTTATTA,0.407
20,CCTCATAA,-0.0267
21,CTACGATC,0.0594
22,AAAGCTCC,-0.295
23,CGTAAATA,0.236
24,AATATGCA,0.264
25,AGGGCCTG,-0.226

row,Sequence,PBM 8-mer E-score
1,GGTCTGTA,-0.219
2,AGGTTCCG,-0.212
3,AATTATAT,0.461
4,TTTAAAAA,0.363
5,GCTGCCAA,-0.0483
6,CCTATTAA,0.249
7,ATATAAAA,0.431
8,CAAGTATA,0.373
9,ACTATTTG,0.258
10,TATGGACA,0.0866
11,ATAATACA,0.407
12,AGTTTTAG,0.162
13,TATAAACA,0.373
14,AGTGGGCA,0.0126
15,CTAAATTA,0.336
16,CCCACACC,0.0355
17,ATTATACG,0.274
18,AAAAGAGA,0.103
19,AAAACAAG,0.122
20,CCAATTAG,0.073
21,ACATAAAG,0.101
22,GGTATTAA,0.34
23,ACGCGTCG,-0.0515
24,ATAATTAT,0.467
25,TAATAGGA,0.222

row,Sequence,PBM 8-mer E-score
1,AAGCCGGA,-0.238
2,AAGTTATA,0.442
3,ATCATTAA,0.259
4,GACCGAAA,-0.0789
5,GAAATAGA,0.158
6,AAAATACT,0.272
7,CCTATTTA,0.212
8,AAACATAA,0.371
9,TAAACAGA,0.188
10,AGCGCGAT,-0.196
11,GCAATTAC,0.169
12,TGTATTAA,0.39
13,ACATAACT,0.268
14,CATTATAG,0.277
15,AAGTATAT,0.399
16,ACTTATAT,0.424
17,ATTAATCA,0.405
18,ATAACATC,0.302
19,TGTTAACA,0.33
